SMILES strings stand for the structures. Screen size: about 48,000 compounds; about 13,000 (27%) showed an effect of 50% or more. Some of the results follow.

The test system of this test is Wolbachia pipientis. The test can be described thus: Anti-Wolbachia Cell-Based Screen. To be noted: 5 µM. On the set-up: scale not given: in the data most compounds retested in dose-response had high values. The test is classed as functional.
As to `COc1cc(C)ccc1OCC(=O)NS(=O)(=O)c1cc(F)ccc1F`, the “Percent Effect” value is 4.965%.
As to `COCCc1noc(-c2cn(Cc3ccccc3C)nn2)n1`, the “Percent Effect” value is listed as -12.89%.
The value for `COc1ccccc1-c1cc(C(=O)N2CCCC2)c2cnn(C)c2n1` was 117.8%.
The same measure for `O=C(CCn1c(=O)oc2ccccc21)NCC(O)c1ccccc1` (stereo unspecified): 124.9%; for `Cc1nc(C)n(CC2CN(CCOCC(F)(F)F)CCO2)n1` (stereo unspecified): -2.106%; for `O=C(NCc1cnc2n1CCN(Cc1ccoc1)C2)c1ccno1.O=C(O)C(F)(F)F`: 0.5733%.
Consider `CCCNC(=O)NCc1cccnc1OC`, for which the “Percent Effect” value is given as 1.177%.
The same measure for `Cc1cccc(CN2C[C@H]3C[C@H](C(=O)NCc4cccnc4)[C@@H](C2)O3)c1.O=C(O)C(F)(F)F.O=C(O)C(F)(F)F`: -0.193%.
With `Cc1ccc(C)c(NC(=O)N(C)Cc2cnn(C)c2)c1`, the “Percent Effect” value was 5.925%.
In the case of `Cc1nc(NC(=O)N2CCCC(N(C)C)C2)nn1C` (stereo unspecified), the “Percent Effect” value turned out to be -14.3%.
The value for `COc1cccc(OCCNS(=O)(=O)Cc2ccccc2)c1` was 102.8%; that for `Cc1nc2ccc(C(=O)N3CCn4c(nnc4C4CC4)C3)cc2nc1C` was 122.4%; that for `N#Cc1ccc(N2CCCN(C(=O)CC3CCCO3)CC2)cc1` (stereo unspecified) was 5.693%.
Regarding `Cc1cc(CNC(=O)NC(C)c2ccc(N3CCOCC3)cc2)no1` (stereo unspecified), the “Percent Effect” value worked out at 1.457%.
On to `CN(Cc1cccc(Cl)c1)Cc1nnsc1Cl`, for which the “Percent Effect” value is recorded as -20.09%.
Take `Cc1nn(C)cc1-c1ccnc(N2CCCN(CC(C)C)CC2)n1`: the “Percent Effect” value amounted to 87.41%.
With `CCN(CC)C(=O)C1CCCN(c2ncnc3oc(C)nc23)C1` (stereo unspecified), the “Percent Effect” value came to 73.24%.
Regarding `Clc1cccc(CNC2CCN(CCc3ccncc3)CC2)c1`, the “Percent Effect” value was -6.723%.
Consider `CCc1[nH]c2c(CNC(=O)C3CCS(=O)(=O)CC3)cc(C)cc2c1C`, for which the “Percent Effect” value is on record as -6.161%.
With `COc1cccc([C@H]2CN(C(=O)c3nnc4n3CCCC4)C[C@@H]2N)c1`, the “Percent Effect” value was -27.9%.
As to `CNCC(=O)N1CCCC(c2cccc(Nc3nc(C)cc(C)n3)n2)C1` (stereo unspecified), the “Percent Effect” value came to -17.94%.
With `Cn1ccnc1CN1C[C@@H](CN2CCCC2)[C@@H](CO)C1`, the “Percent Effect” value was 2.193%.
`CCC(C)N(Cc1ccncc1)Cc1ccccc1Cn1cccn1` (stereo unspecified): the “Percent Effect” value is on record as 4.156%.
For the compound `Cc1nc2n(n1)CC(NCc1nc(-c3cccnc3)no1)CC2` (stereo unspecified), the “Percent Effect” value is listed as -5.692%.
As to `CCC(O)CN1CCN(C(=O)C2(c3ccc(C)c(OC)c3)CC2)CC1` (stereo unspecified), the “Percent Effect” value amounted to -7.505%.
With `NC(=O)C1Cn2ccnc2C2(CCN(C(=O)NC3CCCC3)CC2)O1.O=C(O)C(F)(F)F` (stereo unspecified), the “Percent Effect” value was found to be 99.21%.
